In PubChem BioAssay AID652162 (Broad Institute, 2013):
The campaign covered roughly 350,000 compounds. About 840 (0.24%) were called active. Cut-off read from the data, not from the text of the source: active = inhibition above about 10%; inactive = the rest. Many of the other results were omitted from the sample, so actives are more common in it than they were.

What follows are molecules tested against Toxin B (Clostridioides difficile) (UniProt P18177) (assay: TcdB glycohydrolase inhibitors, primary screen, biochemical, single point, plate reader (AID 652162)). Conditions: TcdB glycohydrolase enzymatic assay, at 9.99 µM, stronger effect = higher value.
Chain of Toxin B (Clostridioides difficile) (P18177 whole entry, looked up): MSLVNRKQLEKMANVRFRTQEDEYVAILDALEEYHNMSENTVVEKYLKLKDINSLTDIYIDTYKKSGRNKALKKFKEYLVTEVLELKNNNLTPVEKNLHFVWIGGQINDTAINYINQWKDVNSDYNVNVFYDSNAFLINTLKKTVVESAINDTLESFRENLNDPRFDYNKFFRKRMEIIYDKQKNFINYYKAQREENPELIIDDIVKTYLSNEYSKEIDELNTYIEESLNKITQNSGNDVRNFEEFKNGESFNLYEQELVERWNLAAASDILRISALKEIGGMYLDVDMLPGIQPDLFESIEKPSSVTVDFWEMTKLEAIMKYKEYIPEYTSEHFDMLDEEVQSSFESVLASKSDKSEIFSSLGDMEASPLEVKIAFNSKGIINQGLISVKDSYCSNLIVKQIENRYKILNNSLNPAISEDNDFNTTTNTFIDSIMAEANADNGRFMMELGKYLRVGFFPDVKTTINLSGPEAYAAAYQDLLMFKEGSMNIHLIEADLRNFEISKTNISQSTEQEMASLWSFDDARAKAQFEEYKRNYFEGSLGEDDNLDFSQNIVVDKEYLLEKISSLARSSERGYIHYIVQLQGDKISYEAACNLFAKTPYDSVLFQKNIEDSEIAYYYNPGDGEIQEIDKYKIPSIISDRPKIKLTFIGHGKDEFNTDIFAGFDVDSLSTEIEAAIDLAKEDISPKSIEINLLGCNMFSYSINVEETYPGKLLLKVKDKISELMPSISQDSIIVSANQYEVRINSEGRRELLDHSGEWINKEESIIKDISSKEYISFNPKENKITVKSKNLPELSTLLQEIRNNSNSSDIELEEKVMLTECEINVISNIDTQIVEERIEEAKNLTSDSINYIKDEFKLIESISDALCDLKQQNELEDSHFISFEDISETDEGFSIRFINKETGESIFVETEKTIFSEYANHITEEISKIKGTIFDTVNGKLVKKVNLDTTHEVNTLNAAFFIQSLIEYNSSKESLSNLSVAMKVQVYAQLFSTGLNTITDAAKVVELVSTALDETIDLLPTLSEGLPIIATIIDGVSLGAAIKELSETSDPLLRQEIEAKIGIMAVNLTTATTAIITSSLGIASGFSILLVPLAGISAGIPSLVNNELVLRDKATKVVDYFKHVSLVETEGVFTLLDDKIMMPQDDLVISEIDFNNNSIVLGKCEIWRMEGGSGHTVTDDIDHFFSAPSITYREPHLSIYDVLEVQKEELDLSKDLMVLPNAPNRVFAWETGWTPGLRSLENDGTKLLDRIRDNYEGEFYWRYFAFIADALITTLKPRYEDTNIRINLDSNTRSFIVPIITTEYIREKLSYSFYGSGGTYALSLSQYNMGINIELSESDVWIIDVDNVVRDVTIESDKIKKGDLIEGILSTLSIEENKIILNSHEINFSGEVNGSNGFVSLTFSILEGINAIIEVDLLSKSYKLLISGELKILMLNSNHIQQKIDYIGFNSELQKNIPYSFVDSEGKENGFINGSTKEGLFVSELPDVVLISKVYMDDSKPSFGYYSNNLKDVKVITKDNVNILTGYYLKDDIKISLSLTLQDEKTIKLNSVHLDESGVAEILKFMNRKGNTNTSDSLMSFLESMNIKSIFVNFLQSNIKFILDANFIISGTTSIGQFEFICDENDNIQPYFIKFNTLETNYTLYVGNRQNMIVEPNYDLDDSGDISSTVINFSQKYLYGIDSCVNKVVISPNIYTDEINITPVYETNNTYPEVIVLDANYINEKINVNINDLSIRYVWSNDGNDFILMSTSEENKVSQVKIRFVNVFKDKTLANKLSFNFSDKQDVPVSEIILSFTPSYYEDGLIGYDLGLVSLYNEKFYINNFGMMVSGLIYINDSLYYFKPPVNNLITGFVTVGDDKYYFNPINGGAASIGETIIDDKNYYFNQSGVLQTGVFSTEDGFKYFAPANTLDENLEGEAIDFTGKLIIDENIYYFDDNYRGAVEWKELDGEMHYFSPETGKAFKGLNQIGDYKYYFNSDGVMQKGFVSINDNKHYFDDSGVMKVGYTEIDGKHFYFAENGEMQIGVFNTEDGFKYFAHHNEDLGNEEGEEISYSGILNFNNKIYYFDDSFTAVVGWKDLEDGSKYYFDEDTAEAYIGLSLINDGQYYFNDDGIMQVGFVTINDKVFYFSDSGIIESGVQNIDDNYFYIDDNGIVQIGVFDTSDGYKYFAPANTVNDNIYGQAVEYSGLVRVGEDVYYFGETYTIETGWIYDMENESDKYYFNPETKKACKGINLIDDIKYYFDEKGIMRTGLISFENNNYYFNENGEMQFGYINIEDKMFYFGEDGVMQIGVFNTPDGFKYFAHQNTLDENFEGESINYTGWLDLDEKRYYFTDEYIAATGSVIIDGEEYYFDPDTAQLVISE
`C[C@@H]1CN([C@@H](C)CO)C(=O)c2cc(C#CCN(C)C)cnc2O[C@H]1CN(C)S(=O)(=O)c1cn(C)cn1` was tested, and the inhibition was 1.29% (inactive).
For `C[C@@H]1CCCCO[C@@H](CN(C)C(=O)NC2CCCCC2)[C@H](C)CN([C@H](C)CO)C(=O)c2cc(NC(=O)Nc3cccc4ccccc34)ccc2O1`, the inhibition was -0.319% (inactive).
`Nc1ccccc1-c1nc2ccncc2[nH]1` was tested, and the inhibition was 12.2% (active).
For `COCC#Cc1cnc2c(c1)C(=O)N([C@@H](C)CO)C[C@@H](C)[C@@H](CN(C)S(=O)(=O)c1cccc(OC)c1)O2`, the inhibition was 0.452% (inactive).
With `CN(CCOc1ccccc1)Cc1nc2cc(Cl)ccc2c(=O)[nH]1` the inhibition was -0.715% (inactive).
In the case of `C[C@@H]1CN([C@H](C)CO)C(=O)c2cccc(NS(=O)(=O)c3ccc(F)cc3)c2O[C@@H]1CN(C)C(=O)Nc1ccc(C(F)(F)F)cc1`, the inhibition was 0.036% (inactive).
`CC1CCN(C(=O)/C(=C\c2ccccc2)NC(=O)c2ccccc2)CC1` was tested, and the inhibition was 0.574% (inactive).
For `C[n+]1ccc(/C=C/c2c[nH]c3ccccc23)cc1`, the inhibition was 1.44% (inactive).
In the case of `O=C(N/C(=C\c1ccc(O)cc1)C(=O)N1CCCCC1)c1ccccc1`, the inhibition was 14.3% (active).
In the case of `Cc1cccn2c(CNCC(C)Oc3cccnc3)c(C(=O)N3CCOCC3)nc12` (stereo not given), the inhibition was -0.924% (inactive).
`COc1ccc(NC(=O)Nc2ccc3c(c2)C(=O)N([C@H](C)CO)C[C@H](C)[C@H](CN(C)C(=O)Nc2c(C)noc2C)OCCCC[C@@H](C)O3)cc1` was tested, and the inhibition was 0.188% (inactive).
In the case of `Cc1nonc1C(=O)N/N=C/c1ccc(O)cc1`, the inhibition was 5.9% (inactive).
For `C[C@H](CO)N1C[C@H](C)[C@@H](CN(C)Cc2ccc(C(F)(F)F)cc2)Oc2ccc(NC(=O)CCC(F)(F)F)cc2C1=O`, the inhibition was 0.866% (inactive).
In the case of `Cc1ccc(-c2ccc(=O)n(Cc3ccc(F)cc3Cl)n2)cc1`, the inhibition was 0.329% (inactive).
`O=C(C[C@H]1CC[C@H]2[C@@H](COC[C@H](O)CN2C(=O)c2ccccc2F)O1)NCc1ccccc1` was tested, and the inhibition was 0.135% (inactive).
With `O=C(c1cccc(F)c1)N1CC[C@@H]2[C@H](CO)Nc3ccc(-c4ccccc4)cc3[C@@H]21` the inhibition was -1.25% (inactive).
With `COCC(=O)N1C[C@H]2[C@@H](c3ccccc31)[C@@H](CO)N2C(=O)NC(C)C` the inhibition was -0.399% (inactive).
For `C[C@H](CO)N1C[C@H](C)[C@H](CN(C)Cc2ccc3c(c2)OCO3)OCCCC[C@H](C)Oc2ccc(NC(=O)c3ccccc3)cc2C1=O`, the inhibition was -0.045% (inactive).
In the case of `COCCNC(=O)[C@@H]1[C@@H](CO)[C@@H]2Cn3c(ccc(-c4ccccc4F)c3=O)[C@@H]2N1C(=O)C1CC1`, the inhibition was -1.01% (inactive).
With `CN1CCN(/N=C/c2ccc(C#N)cc2)CC1` the inhibition was 0.047% (inactive).
